The supplement of paper PMC3545927
The list shows a part of the results. The hit rate among all sequences tested is not known here.

Target: furin, P09958
Assay: furin cleavage Z-score vs untreated control; higher = more cleavage, active = 3.5 or more, inactive = 1 or less, 8 variable residues between constant flanks
How it was run: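 The cleavage Z-score is the log read count relative to furin-free reactions, lowess-adjusted and scaled by median absolute deviation. Counts came from sequencing DNA released from bead-bound 8-mer peptide–cDNA fusions after digestion with purified furin for 7.5, 15 or 30 min.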
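Note: purified furin at 1:10 enzyme:substrate in 50 mM HEPES pH 7.5.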

Chain of furin, P09958 (P09958 whole entry): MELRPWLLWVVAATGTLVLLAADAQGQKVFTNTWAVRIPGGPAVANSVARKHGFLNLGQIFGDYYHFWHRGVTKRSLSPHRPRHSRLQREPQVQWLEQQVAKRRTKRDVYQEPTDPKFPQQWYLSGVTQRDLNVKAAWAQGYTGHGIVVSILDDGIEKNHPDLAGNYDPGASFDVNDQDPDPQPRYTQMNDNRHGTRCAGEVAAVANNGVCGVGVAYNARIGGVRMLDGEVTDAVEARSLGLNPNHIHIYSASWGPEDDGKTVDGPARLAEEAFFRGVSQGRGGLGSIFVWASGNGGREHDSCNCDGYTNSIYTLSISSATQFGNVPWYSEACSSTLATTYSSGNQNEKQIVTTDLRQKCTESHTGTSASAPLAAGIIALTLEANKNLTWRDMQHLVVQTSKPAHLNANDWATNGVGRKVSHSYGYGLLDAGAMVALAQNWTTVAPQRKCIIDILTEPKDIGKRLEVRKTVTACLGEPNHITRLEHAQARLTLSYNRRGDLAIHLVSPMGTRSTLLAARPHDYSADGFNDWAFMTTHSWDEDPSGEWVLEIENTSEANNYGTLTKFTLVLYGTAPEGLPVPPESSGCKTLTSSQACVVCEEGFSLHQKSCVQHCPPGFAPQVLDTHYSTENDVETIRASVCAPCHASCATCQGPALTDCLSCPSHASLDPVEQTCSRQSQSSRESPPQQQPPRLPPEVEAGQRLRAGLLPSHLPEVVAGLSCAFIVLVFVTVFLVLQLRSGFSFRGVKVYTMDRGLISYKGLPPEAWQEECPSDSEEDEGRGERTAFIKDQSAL

B1: HC1740 (peptide)
chain: CAMEECSCHLAGNASASA
7.5 min
  furin cleavage Z-score: 0.898 (inactive)
15 min
  furin cleavage Z-score: -0.945 (inactive)
30 min
  furin cleavage Z-score: 0.106 (inactive)

B2: HC1287 (peptide)
chain: CALDSFDPLVAGNASASA
7.5 min
  furin cleavage Z-score: 0.861 (inactive)
15 min
  furin cleavage Z-score: 0.184 (inactive)
30 min
  furin cleavage Z-score: 1.88

B3: HC1356 (peptide)
chain: CALEGEPGDPAGNASASA
7.5 min
  furin cleavage Z-score: -0.565 (inactive)
15 min
  furin cleavage Z-score: 0.288 (inactive)
30 min
  furin cleavage Z-score: 0.927 (inactive)

B4: FS-1459 (peptide)
chain: CAKMRRKKRFAGNASASA
7.5 min
  furin cleavage Z-score: 7.33 (active)
15 min
  furin cleavage Z-score: 9.76 (active)
30 min
  furin cleavage Z-score: 8.97 (active)

B5: FS-352 (peptide)
chain: CALNEIKKRFAGNASASA
7.5 min
  furin cleavage Z-score: 0.841 (inactive)
15 min
  furin cleavage Z-score: -1.42 (inactive)
30 min
  furin cleavage Z-score: -0.561 (inactive)

B6: FS-1457 (peptide)
chain: CAGSIRKKRFAGNASASA
7.5 min
  furin cleavage Z-score: 6.25 (active)
15 min
  furin cleavage Z-score: 7.01 (active)
30 min
  furin cleavage Z-score: 6.64 (active)

B7: HC578 (peptide)
chain: CAYKRYISWCAGNASASA
7.5 min
  furin cleavage Z-score: 0.0156 (inactive)
15 min
  furin cleavage Z-score: 0.474 (inactive)
30 min
  furin cleavage Z-score: 1.13

B8: HC1215 (peptide)
chain: CANLKCPCQVAGNASASA
7.5 min
  furin cleavage Z-score: -0.928 (inactive)
15 min
  furin cleavage Z-score: -0.942 (inactive)
30 min
  furin cleavage Z-score: -0.8 (inactive)

B9: FS-1085 (peptide)
chain: CASQFRSKRSAGNASASA
7.5 min
  furin cleavage Z-score: 9.98 (active)
15 min
  furin cleavage Z-score: 9.45 (active)
30 min
  furin cleavage Z-score: 7.11 (active)

B10: FS-590 (peptide)
chain: CAFWVRSKRSAGNASASA
7.5 min
  furin cleavage Z-score: 9.47 (active)
15 min
  furin cleavage Z-score: 8.07 (active)
30 min
  furin cleavage Z-score: 7.6 (active)

B11: FS-874 (peptide)
chain: CASSTRSKRSAGNASASA
7.5 min
  furin cleavage Z-score: 11.9 (active)
15 min
  furin cleavage Z-score: 11.3 (active)
30 min
  furin cleavage Z-score: 10 (active)

B12: FS-564 (peptide)
chain: CASQQRQYRSAGNASASA
7.5 min
  furin cleavage Z-score: 2.45
15 min
  furin cleavage Z-score: 5.55 (active)
30 min
  furin cleavage Z-score: 5.41 (active)

B13: FS-464 (peptide)
chain: CAMSTWSKRSAGNASASA
7.5 min
  furin cleavage Z-score: 0.45 (inactive)
15 min
  furin cleavage Z-score: 1.32
30 min
  furin cleavage Z-score: 1.43

B14: HC539 (peptide)
chain: CAASLAGTHGAGNASASA
7.5 min
  furin cleavage Z-score: 0.00941 (inactive)
15 min
  furin cleavage Z-score: 3.06
30 min
  furin cleavage Z-score: 1.2

B15: HC2471 (peptide)
chain: CADTPCSAHLAGNASASA
7.5 min
  furin cleavage Z-score: -1.99 (inactive)
15 min
  furin cleavage Z-score: -1.52 (inactive)
30 min
  furin cleavage Z-score: -0.796 (inactive)

B16: HC493 (peptide)
chain: CALLLTTTQWAGNASASA
7.5 min
  furin cleavage Z-score: -0.815 (inactive)
15 min
  furin cleavage Z-score: -0.0284 (inactive)
30 min
  furin cleavage Z-score: 0.00617 (inactive)

B17: HC1924 (peptide)
chain: CATTPCSGSIAGNASASA
7.5 min
  furin cleavage Z-score: -0.658 (inactive)
15 min
  furin cleavage Z-score: -0.276 (inactive)
30 min
  furin cleavage Z-score: -1.61 (inactive)

B18: HC2366 (peptide)
chain: CAEVPCHMPSAGNASASA
7.5 min
  furin cleavage Z-score: 0.437 (inactive)
15 min
  furin cleavage Z-score: 1.57
30 min
  furin cleavage Z-score: 0.743 (inactive)

B19: HC1265 (peptide)
chain: CAPSLKATCTAGNASASA
7.5 min
  furin cleavage Z-score: 0.563 (inactive)
15 min
  furin cleavage Z-score: 1.42
30 min
  furin cleavage Z-score: 0.215 (inactive)

B20: HC1194 (peptide)
chain: CATGPCTPLPAGNASASA
7.5 min
  furin cleavage Z-score: -0.592 (inactive)
15 min
  furin cleavage Z-score: -0.46 (inactive)
30 min
  furin cleavage Z-score: 0.602 (inactive)

B21: HC658 (peptide)
chain: CADIINGLPVAGNASASA
7.5 min
  furin cleavage Z-score: -0.191 (inactive)
15 min
  furin cleavage Z-score: -0.925 (inactive)
30 min
  furin cleavage Z-score: -0.966 (inactive)

B22: HC1735 (peptide)
chain: CAMEECSHHLAGNASASA
7.5 min
  furin cleavage Z-score: 0.695 (inactive)
15 min
  furin cleavage Z-score: -0.107 (inactive)
30 min
  furin cleavage Z-score: -0.123 (inactive)

B23: FS-1568 (peptide)
chain: CASKERSKRSAGNASASA
7.5 min
  furin cleavage Z-score: 12.6 (active)
15 min
  furin cleavage Z-score: 10.6 (active)
30 min
  furin cleavage Z-score: 9.24 (active)

B24: FS-94 (peptide)
chain: CASSARNKRSAGNASASA
7.5 min
  furin cleavage Z-score: 11.8 (active)
15 min
  furin cleavage Z-score: 11.6 (active)
30 min
  furin cleavage Z-score: 8.13 (active)

B25: FS-232 (peptide)
chain: CAELNRSKKDAGNASASA
7.5 min
  furin cleavage Z-score: 0.785 (inactive)
15 min
  furin cleavage Z-score: 0.28 (inactive)
30 min
  furin cleavage Z-score: 0.715 (inactive)

B26: FS-1626 (peptide)
chain: CAEKERSKRSAGNASASA
7.5 min
  furin cleavage Z-score: 9.14 (active)
15 min
  furin cleavage Z-score: 7.38 (active)
30 min
  furin cleavage Z-score: 7.92 (active)

B27: FS-927 (peptide)
chain: CAELNRSKRSAGNASASA
7.5 min
  furin cleavage Z-score: 10.6 (active)
15 min
  furin cleavage Z-score: 9.86 (active)
30 min
  furin cleavage Z-score: 8.24 (active)

B28: HC559 (peptide)
chain: CALLLLLALPAGNASASA
7.5 min
  furin cleavage Z-score: -0.496 (inactive)
15 min
  furin cleavage Z-score: -0.0246 (inactive)
30 min
  furin cleavage Z-score: -1.1 (inactive)

B29: HC1851 (peptide)
chain: CATDPCSGSWAGNASASA
7.5 min
  furin cleavage Z-score: -1.13 (inactive)
15 min
  furin cleavage Z-score: -1.19 (inactive)
30 min
  furin cleavage Z-score: -1.08 (inactive)

B30: HC332 (peptide)
chain: CAAILDMIAGAGNASASA
7.5 min
  furin cleavage Z-score: 0.577 (inactive)
15 min
  furin cleavage Z-score: 0.516 (inactive)
30 min
  furin cleavage Z-score: -0.84 (inactive)

B31: HC795 (peptide)
chain: CASKAHGIDPAGNASASA
7.5 min
  furin cleavage Z-score: -1.17 (inactive)
15 min
  furin cleavage Z-score: -1.03 (inactive)
30 min
  furin cleavage Z-score: 1.13

B32: FS-721 (peptide)
chain: CASKSLSKRSAGNASASA
7.5 min
  furin cleavage Z-score: 8.05 (active)
15 min
  furin cleavage Z-score: 10.1 (active)
30 min
  furin cleavage Z-score: 6.73 (active)

B33: HC1850 (peptide)
chain: CATVPCSGSWAGNASASA
7.5 min
  furin cleavage Z-score: -0.242 (inactive)
15 min
  furin cleavage Z-score: -1.82 (inactive)
30 min
  furin cleavage Z-score: -1.24 (inactive)

B34: FS-2565 (peptide)
chain: CARKRRGTGYAGNASASA
7.5 min
  furin cleavage Z-score: 9.5 (active)
15 min
  furin cleavage Z-score: 11.3 (active)
30 min
  furin cleavage Z-score: 9.57 (active)

B35: FS-2348 (peptide)
chain: CARKRRIVSGAGNASASA
7.5 min
  furin cleavage Z-score: -0.706 (inactive)
15 min
  furin cleavage Z-score: 0.0646 (inactive)
30 min
  furin cleavage Z-score: -1.35 (inactive)

B36: FS-2975 (peptide)
chain: CARKRRSIRYAGNASASA
7.5 min
  furin cleavage Z-score: 8.7 (active)
15 min
  furin cleavage Z-score: 10.2 (active)
30 min
  furin cleavage Z-score: 9.27 (active)

B37: HC1349 (peptide)
chain: CAPPDSDAESAGNASASA
7.5 min
  furin cleavage Z-score: -1.81 (inactive)
15 min
  furin cleavage Z-score: -1.84 (inactive)
30 min
  furin cleavage Z-score: -0.313 (inactive)

B38: FS-1959 (peptide)
chain: CARKRRGTKGAGNASASA
7.5 min
  furin cleavage Z-score: 8.4 (active)
15 min
  furin cleavage Z-score: 9.53 (active)
30 min
  furin cleavage Z-score: 8.24 (active)

B39: HC879 (peptide)
chain: CATDALMTGYAGNASASA
7.5 min
  furin cleavage Z-score: 0.343 (inactive)
15 min
  furin cleavage Z-score: 0.0305 (inactive)
30 min
  furin cleavage Z-score: 0.976 (inactive)

B40: FS-2972 (peptide)
chain: CARKRREAESAGNASASA
7.5 min
  furin cleavage Z-score: 12 (active)
15 min
  furin cleavage Z-score: 12.2 (active)
30 min
  furin cleavage Z-score: 8.7 (active)

B41: FS-2682 (peptide)
chain: CARHYRPTGYAGNASASA
7.5 min
  furin cleavage Z-score: -1.08 (inactive)
15 min
  furin cleavage Z-score: -0.433 (inactive)
30 min
  furin cleavage Z-score: -0.26 (inactive)

B42: FS-2035 (peptide)
chain: CARKDRRKKGAGNASASA
7.5 min
  furin cleavage Z-score: 0.369 (inactive)
15 min
  furin cleavage Z-score: 0.879 (inactive)
30 min
  furin cleavage Z-score: 1.04

B43: HC93 (peptide)
chain: CAVVCESMSYAGNASASA
7.5 min
  furin cleavage Z-score: 1.27
15 min
  furin cleavage Z-score: 1.17
30 min
  furin cleavage Z-score: 0.112 (inactive)

B44: HC934 (peptide)
chain: CAGLPVCQDHAGNASASA
7.5 min
  furin cleavage Z-score: -1.12 (inactive)
15 min
  furin cleavage Z-score: -0.715 (inactive)
30 min
  furin cleavage Z-score: -0.789 (inactive)
